# Data as given in PubChem BioAssay AID1345083 (National Center for Advancing Translational Sciences (NCATS), 2018).
# The campaign covered roughly 94,000 compounds. About 6,200 (6.6%) were called active. Inconclusive results (about 31%) are left out. This is one part of a sample in which actives are shown more often than they occur. Calls follow the shape of the dose curve; as a rule, active = well fitted inhibition curve with a large enough effect; inconclusive = small, poorly fitted or top-dose-only effect; inactive = flat fitted curve, though single readings scatter.
# Assay: Cytotoxic Profiling in HEK 293 Cell Line of Diverse Libraries Using Quantitative High-Throughput Screening; also: nearly all actives have a fitted effect of over 60% in size
# Conditions: HEK 293 viability, ATP luminescence (CellTiter-Glo), 48-72 h; series mostly up to 115 µM; activity change, negative = cytotoxicity: at the top concentration
# Method in brief: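 Pintool-delivered compounds were incubated with HEK 293 cells (250 cells/well) at 37 degree Celsius for 48 or 72 hr. ATP-dependent luminescence (CellTiter-Glo) then reported remaining viable cells.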
# % is scaled to controls: 0 for no effect and ±100 for the full control effect; potency is read from the fitted curve at half-maximal effect.
Compound,"activity change, negative = cytotoxicity",outcome,Potency
CSc1cccc(NC(=O)N[C@H]2C[C@@H](C(=O)N[C@@H](CCCNC(=O)CC(C)(C)C)C(N)=O)N(C(=O)CC(C)(C)C)C2)c1,-17.2% (inactive),,
O=C(c1ccc2c(c1)N(C(=O)c1ccccc1)CC2)N1CCN(c2ccc(Cl)cc2)CC1,,,31.6 µM (active)
Cc1cc(C(=O)NCC2Cn3cccc3C(=O)N2CC(C)C)n(C)n1 (stereo not drawn),-0.276% (inactive),,
O=C(Nc1cccc(Cl)c1)[C@@H]1C[C@H](c2ccc(F)cc2)N([S+](=O)([O-])C2CC2)C1,,,79.4 µM (active)
CNC(=O)N1CCC(C2CCN(C(=O)C3CC=CC3)C2)CC1 (stereo not drawn),-10.2% (inactive),,
CC1CCC2(CC1)NC(=O)N(CC(=O)NCc1ccco1)C2=O (stereo not drawn),4.68% (inactive),,
c1coc(-c2ccnc3nc(C4CC4)nn23)c1,-5.45% (inactive),,
O=C(O)CCC(=O)N1CCOC2(CCN(C(=O)c3ccccc3)CC2)C1,-11% (inactive),,
CCc1cccc(NC(=O)C2(C)CCCCC(=O)N2)c1 (stereo not drawn),-14% (inactive),,
CC(=O)N1Cc2ccccc2CC2(CCCCN2C)C1 (stereo not drawn),-7.55% [at 172 µM] (inactive),,
COc1ccc(CC(=O)NC2CCN(c3ccc4nnc(C)n4n3)CC2)cc1,4.27% (inactive),,
COc1cccc(-c2ccc(CN3CCCC3C(=O)NC3CCCCC3)cc2)c1 (stereo not drawn),,,44.7 µM (active)
Cn1nccc1C(=O)N1CCCCCNC(=O)[C@@H]2CCC[C@@H]21,1.85% (inactive),,
COc1ccc(-c2nc(C)nc3c2CN([S+](C)(=O)[O-])CC3)cc1,2.07% (inactive),,
CNC(=O)c1cc(C)nc2onc(C3CCCN3C(=O)Cc3ccc(F)cc3)c12 (stereo not drawn),-7.3% (inactive),,
CCCN1C(=O)C(CC(=O)NC2CCCC2)Sc2ncccc21 (stereo not drawn),9.1% (inactive),,
COc1ccccc1CC(=O)NCc1nnc2c(-c3nc(C(C)C)no3)cccn12,-10% (inactive),,
CN1CCN(c2nc3c(c(=O)[nH]2)CCN(Cc2cccc4[nH]ccc24)CC3)CC1,-15.9% (inactive),,
CCOc1ccc(-c2cc3c(=O)n(CCNC(=O)c4ccc(OC)cc4C)ccn3n2)cc1,-42.3% (inactive),,
Cc1cccc(S(=O)(=O)N2CCC(n3cnnc3C(C)C)CC2)c1,-28.1% (inactive),,
CCOC(=O)N1CCC(N2CCN(Cc3ccccc3F)C(CCO)C2)CC1 (stereo not drawn),-1.09% (inactive),,
O=C1CCN(C(=O)[C@@H](Cc2ccccc2)NS(=O)(=O)c2cccc3cccnc23)CCOCCN1,1.59% (inactive),,
COC(=O)[C@@H]1Cc2ncn(Cc3ccc(OC)cc3)c2CN1S(C)(=O)=O,-6.58% [at 172 µM] (inactive),,
CCOCC(=O)N1[C@@H]2CC[C@H]1CC(NC(=O)c1ccc(F)cc1)C2 (stereo partly drawn),3.15% (inactive),,
COCC1(CNS(=O)(=O)c2ccc(F)cc2)C[C@@H](O)[C@@H](O)C1 (stereo partly drawn),-6.02% [at 172 µM] (inactive),,
CCN(CCn1cccn1)Cc1cnc(S(=O)(=O)Cc2ccccc2)n1CC(C)C,-18.6% (inactive),,

Compound,"activity change, negative = cytotoxicity",outcome,Potency
CCOc1cc(=O)n2c(c1C(=O)NCc1cccc(Cl)c1)CCCC2,-25.7% (inactive),,
CC(=O)NC[C@@H]1C=C(C)[C@H](CC(=O)N2CCCC2)C[C@H]1C(C)C,3.61% [at 172 µM] (inactive),,
O=S(=O)(Cc1ccccc1)N1CCCC(Cc2nncn2CC2CC2)C1 (stereo not drawn),,inactive,
CC(C)(C)c1cc(CC2(NCc3ccc(C#N)cc3)COC2)no1,-28.2% [at 172 µM] (inactive),,
O=C(N1CCC(Cc2nc(-c3ccccc3)n[nH]2)C1)C1(c2ccccc2)CC1 (stereo not drawn),,,44.7 µM (active)
COc1cccc(CNC(=O)Cn2ccn3nc(-c4ccc(F)cc4)c(CO)c3c2=O)c1,-4.92% (inactive),,
O=C(Cc1cccnc1)NC1CC(=O)N(Cc2cccc3ccccc23)C1 (stereo not drawn),-12.1% (inactive),,
CN(C)[C@@H]1CO[C@H](CNS(=O)(=O)c2ccccc2)[C@H]1O,,inactive [at 172 µM],
CC(C)OCCCNC(=O)c1cc(-c2ccc(C(F)(F)F)cc2)nc2c1cnn2C,,,44.7 µM (active)
Cc1ccc(Cl)cc1NC(=O)N1C[C@@H](F)C[C@H]1C(=O)N1CCCCC1,0.438% (inactive),,
CCN1c2cc(C(=O)Nc3ccc(F)c(Cl)c3)ccc2C(=O)N2CCCCC21 (stereo not drawn),,,39.8 µM (active)
CN(Cc1nccn1C)C(=O)c1cc(CN2CCC(Cc3ccccc3)CC2)on1,-28.8% (inactive),,
Cc1ccccc1CN1CCC2(C1)C(=O)N(C)C(=O)N2C (stereo not drawn),-6.62% (inactive),,
CC(=O)NC1CN(c2ccnc3ccnn23)C1,-10.6% [at 172 µM] (inactive),,
O=C(NC1CCCN(c2cc(-c3ccc(Cl)cc3)[nH]n2)C1)c1ccncc1 (stereo not drawn),,,39.8 µM (active)
COC(=O)COc1cccn2c(=O)c(-c3cc(C)n(-c4ccc(C)cc4C)n3)c(C)nc12,-13.2% (inactive),,
COC[C@H]1C[C@@H](NC(=O)c2cc(C)oc2C(F)(F)F)[C@H](O)[C@@H]1O,-0.359% [at 172 µM] (inactive),,
Cc1ccc(N2CC(Cc3ccccc3)N(C(=O)c3ccnn3C)CC2=O)cc1 (stereo not drawn),-1.24% (inactive),,
O=C(CCC1CCCC1)N1CCC2(CC1)CC(O)CCO2 (stereo not drawn),2.16% (inactive),,
O=C(NCC1CCOCC1)c1ccc2[nH]ccc2c1,-0.244% (inactive),,
CN(C)C[C@@H]1CN(Cc2ccccn2)C[C@H]1NC(=O)c1cc(Cl)ccc1F,,,44.7 µM (active)
Cc1ccc(CN2C(=O)[C@@H]3C[C@@H](O)CN3C3(CN(Cc4ccccn4)C3)C2=O)o1,-2.96% [at 172 µM] (inactive),,
CCN(C1CCN(C)CC1)C1CN(C(=O)c2nccc3ccccc23)C1,-0.681% (inactive),,
O=C(NCCn1cccc1-c1nc(-c2ccc3c(c2)OCO3)no1)c1cccc(F)c1,,inactive,
O=C(C1CCCN(Cc2cccc(-c3ccc(F)cc3F)c2)C1)N1CCCCC1 (stereo not drawn),,,31.6 µM (active)
COc1ccccc1-c1cc(C(=O)NC2CCCCC2)c2cnn(C)c2n1,-26.6% (inactive),,

Compound,"activity change, negative = cytotoxicity",outcome,Potency
C[S+](=O)([O-])N1CC2(Cc3ccccc31)CN(C(=O)C1CC1)C2,,inactive [at 172 µM],
COC(=O)N1CCN(C(=O)c2cccc(-c3ccccc3OC)c2)CC1,,,63.1 µM (active)
Cc1ccc(-c2cn3cc(C(=O)NCc4cccnc4)nc3s2)cc1,,,44.7 µM (active)
O=C(Cn1nc2c(cc1=O)CCCC2)Nc1nc(-c2ccc3c(c2)OCCCO3)cs1,1.44% (inactive),,
COc1ccc(-n2nc(-c3ccccc3)n(CC(=O)N(C)CC(C)C)c2=O)cc1,-13.5% (inactive),,
COCCNC(=O)CN1C(=O)NC2(CCC(C(C)(C)C)CC2)C1=O (stereo not drawn),,inactive,
COCCS(=O)(=O)c1ncc(CN2CCCCO2)n1Cc1ccccc1,-24% (inactive),,
CCOC(=O)c1ccc(NC(=O)CCn2ccn3nc4c(c3c2=O)CCCC4)cc1,-21.7% (inactive),,
NC(=O)[C@@H](Cc1ccccc1)NC(=O)[C@@]1(O)C[C@@H](O)[C@H](O)[C@@H](NC(=O)Nc2ccc(OC(F)(F)F)cc2)C1,0.41% (inactive),,
CCCn1cc(C(=O)N2C[C@H](c3ccccc3)[C@@H](N)C2)c(C)n1,,,inactive
CC(C)S(=O)(=O)N1CCC(c2nnc3n2CCNC3)CC1,-23.8% (inactive),,
COc1ccc(-c2nc3c(c(=O)[nH]2)CCN(C(=O)Cc2ccc(OC)c(Cl)c2)C3)cc1,6.92% (inactive),,
CC(=O)N1CCC(Cc2ccc(C(=O)NC3CC3)cc2)CC1,-1.11% (inactive),,
CCCNC(=O)N(C1CCOCC1)C1CCN(C(=O)c2ccc(F)c(F)c2)CC1,12.2% (inactive),,
CC1(COCC2CC2)COc2ccc(C(=O)NCc3cccnc3)cc2N1 (stereo not drawn),-25.1% [at 172 µM] (inactive),,
Cc1ccc(C(=O)N2CCC(c3nn(-c4ccccn4)c(=O)[nH]3)CC2)cc1,-27.8% (inactive),,
O=C1CCCCC(CNC(=O)c2ccncc2)N1 (stereo not drawn),3.78% (inactive),,
CC(=O)N1CCN(c2cc(-c3noc([C@@H]4CCCN4Cc4ccccc4)n3)ccn2)CC1,,,70.8 µM (active)
COCCC1(CO)CCCN(C(=O)Cn2cc(C)c(=O)[nH]c2=O)C1 (stereo not drawn),3.68% (inactive),,
Cc1ccccc1S(=O)(=O)N1CCCC(CCC(=O)NCC2CCCCC2)C1 (stereo not drawn),,,39.8 µM (active)
CCCNC(=O)N1CCCC1c1nc(C2CCOCC2)no1 (stereo not drawn),-1.86% (inactive),,
CN(CC1(C)CCOCC1)S(=O)(=O)C1CC1,-3.58% (inactive),,
F[C@@H]1CN(C2CCC2)C[C@@H]1OCc1nc2ncccc2[nH]1,-5.83% [at 230 µM] (inactive),,
CN1CC(=O)N(c2cccc(F)c2)Cc2c(NC3CCNCC3)ncnc21,,inactive,
CCn1ccc(C(=O)N2C[C@@H](F)C[C@H]2C(=O)N2CCCCC2)n1,5.92% (inactive),,
O=C(NCCCN1CCCCC1)C1CCN(C(=O)N2CC3CC(C2)[C@H]2CCCC(=O)N2C3)CC1 (stereo partly drawn),7.11% (inactive),,
